Data from PubChem BioAssay (Tox21).
Records with an inconclusive call do not appear. Active and inactive are the calls of the source. The call rests on the fitted dose curve.

Assay: qHTS assay to identify small molecule agonists or antagonists of the thyroid stimulating hormone receptor (TSHR) signaling pathway - wild type cell line counter screen (AID 1259384)
Conditions: HEK293 wild type, cAMP HTRF counter-screen; series mostly up to 92.4 µM
Source text: U.S. Tox21 Program National Center for Advancing Translational Sciences [NCATS] NIH Chemical Genomics Center [NCGC] U.S. Environmental Protection Agency [EPA] National Institutes of Environmental Health Sciences [NIEHS] National Toxicology Program [NTP] U.S. Food and Drug Administration [FDA] Tox21 Assay Overview: TSHR is the receptor for thyrotropin (thyroid stimulating hormone or TSH), a member of the glycoprotein hormone family. TSH is released by the anterior pituitary gland and is the main regulator of thyroid gland growth and development. Upon binding circulating thyrotropin, a G-protein signal cascade activates adenylyl cyclase and […] cAMP concentration is increased. cAMP is a key second messenger involved extensively in cellular signal transduction pathways associated with the majority of G-protein coupled receptors (GPCRs). The activation of these GPCRs by neurotransmitters, lipids, nucleotides, peptides and hormones results in the activation or the inhibition of plasma membrane-bound adenylate cyclase through heterotrimeric G-proteins. A cell-based TSHR-Hek293 assay can be used to identify TSHR agonists. To eliminate the false positive compounds identified from screening a cell-based TSHR-Hek293 cell line, cAMP assay in a wild type Hek293 cells was used as a counter screening.
Tox21 Assay Protocol Summary: Hek293 cells (wild type) were dispensed at 800 cells/4 uL/well in 1536-well white plates using a Multidrop dispenser. After the assay plates were incubated at a 37 C/5% CO2 incubator for 18 hrs, 23 nL of compounds dissolved in DMSO, positive controls or DMSO only was transferred to the assay plate by a pin tool, followed by 1 ul medium containing Ro20-1724. After 30 min of incubation at room temperature, 2.5 ul/well of cAMP-d2 and 2.5 ul/well of anti-cAMP-cryptate were added respectively into the assay plates using a Flying Reagent Dispenser. The plates were incubated at room temperature for 1 hr. The fluorescence intensity in the plates was measured using an Envision plate reader. Each test compound was measured at 15 concentrations and in triplicates.

SMILES | outcome
c1ccc(NNc2ccccc2)cc1 | inactive
CCC(C)(C)c1ccc(O)cc1 | inactive
CCC(C)(c1ccc(O)cc1)c1ccc(O)cc1 | inactive
CC1(C)C(C=C(Cl)Cl)C1C(=O)OC(C#N)c1cccc(Oc2ccccc2)c1 (stereo not given) | inactive
CCCCN(CC)c1c([N+](=O)[O-])cc(C(F)(F)F)cc1[N+](=O)[O-] | inactive
CC(C)C(=O)OCC(C)(C)C(OC(=O)C(C)C)C(C)C (stereo not given) | inactive
CCCCC(CC)COC(=O)c1ccc(C(=O)OCC(CC)CCCC)c(C(=O)OCC(CC)CCCC)c1 (stereo not given) | inactive
CCN(CC)N=O | inactive
CC(C)(c1cc(Cl)c(O)c(Cl)c1)c1cc(Cl)c(O)c(Cl)c1 | inactive
O=P(Oc1ccccc1)(Oc1ccccc1)Oc1ccccc1 | inactive
CCOC(=S)S | inactive
CCOP(=S)(OCC)O/N=C(\C#N)c1ccccc1 | inactive
CC(C)NC(C)C | inactive
C1=Cc2cccc3cccc1c23 | inactive
NNC(N)=S | inactive
C=C(C)[C@H]1Cc2c(ccc3c2O[C@@H]2COc4cc(OC)c(OC)cc4[C@@H]2C3=O)O1 | inactive
C=CCN(CC=C)C(=O)C(Cl)Cl | inactive
CCOC(=O)C(C)OC(=O)c1cc(Oc2ccc(C(F)(F)F)cc2Cl)ccc1[N+](=O)[O-] (stereo not given) | inactive
C#CCOS(=O)OC1CCCCC1Oc1ccc(C(C)(C)C)cc1 (stereo not given) | inactive
COc1ccc(C=O)cc1 | inactive

SMILES | outcome
COc1ccc(C(CN(C)C)C2(O)CCCCC2)cc1 (stereo not given) | inactive
Cc1ccc2c(c1N)C(=O)c1ccccc1C2=O | inactive
Oc1c(Cl)c(Cl)c(Cl)c(Cl)c1Cl | inactive
CC(C)N(C(=O)SCC(Cl)=C(Cl)Cl)C(C)C | inactive
Cc1cccc(N)c1N | inactive
NC(=S)Nc1ccccc1 | inactive
CCCCCc1cc(O)cc(O)c1 | inactive
CC(C)Oc1cc(-n2nc(C(C)(C)C)oc2=O)c(Cl)cc1Cl | inactive
Oc1cc(Cl)ccc1Cl | inactive
C=CCc1ccc2c(c1)OCO2 | inactive
O=C(NC(=O)c1c(F)cccc1F)Nc1ccc(Cl)cc1 | inactive
CCCCCCCCC(=O)NCc1ccc(O)c(OC)c1 | inactive
CCOc1cc(C=O)ccc1O | inactive
Nc1ccncc1 | inactive
Nc1cccnc1 | inactive
Nc1ccc(-c2ccc(N)c(N)c2)cc1N | inactive
c1cc(OCC2CO2)ccc1Cc1ccc(OCC2CO2)cc1 (stereo not given) | inactive
C=C(C)C(=O)OCC1CO1 (stereo not given) | inactive
CCCCOCCOP(=O)(OCCOCCCC)OCCOCCCC | inactive
Oc1cc(Cl)c(Cl)cc1Cl | inactive
